L3MBTL1 block – qHTS Assay for the Inhibitors of L3MBTL1 | Potency, µM (top dose mostly 57.1 µM), without a hit: top-dose activity, negative = inhibition, most hits filed as inhibitors | Lethal(3)malignant brain tumor-like protein 1 (Homo sapiens), Q9Y468 | AlphaScreen L3MBTL1–H3K9me1 peptide binding | actives 0.66% (n = 230,000) | AID 485360, 2010; also: potency is read from the fitted curve at half-maximal effect; % is scaled to controls: 0 for no effect and ±100 for the full control effect; nearly all actives have a fitted effect of over 60% in size
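Displacement of a biotinylated histone H3(1-15) peptide monomethylated at Lys9 (75 nM) from L3MBTL1 (50 nM) was measured by AlphaScreen after a 30 min room-temperature compound incubation; cefsulodin titration served as intraplate control.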
BAZ2B block – qHTS Assay for Inhibitors of BAZ2B | actives 4.4% (n = 360,000) | Potency, µM (series often up to 114 µM), inactives show at the top dose activity change, negative = inhibition, usual class: inhibitors | AlphaScreen BAZ2B-H3K14Ac peptide displacement | Bromodomain adjacent to zinc finger domain protein 2B (Homo sapiens), Q9UIF8; also: potency is read from the fitted curve at half-maximal effect; % is scaled to controls: 0 for no effect and ±100 for the full control effect; nearly all actives have a fitted effect of over 60% in size
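Protein-peptide AlphaScreen: BAZ2B 50 nM, b-H3K14Ac 50 nM, 1x PBS pH 7.4 + 0.01% Tween-20. Preincubation 30 min RT; cpd 30 min RT (top 110 uM); beads 20 min RT, light-protected.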
G9a inh – qHTS Assay for Inhibitors of Histone Lysine Methyltransferase G9a. Potency, µM (top dose mostly 102 µM), for inactives: top-dose activity, negative = inhibition, most hits filed as inhibitors. Histone-lysine N-methyltransferase EHMT2 (Homo sapiens), Q96KQ7. G9a H3K9 monomethylation, AlphaScreen, 2 h. AID 504332, 2011. actives 8.8% (n = 350,000); also: potency is read from the fitted curve at half-maximal effect; % is scaled to controls: 0 for no effect and ±100 for the full control effect; nearly all actives have a fitted effect of over 75% in size
Target sequence (Q96KQ7 913-1193 limits assumed): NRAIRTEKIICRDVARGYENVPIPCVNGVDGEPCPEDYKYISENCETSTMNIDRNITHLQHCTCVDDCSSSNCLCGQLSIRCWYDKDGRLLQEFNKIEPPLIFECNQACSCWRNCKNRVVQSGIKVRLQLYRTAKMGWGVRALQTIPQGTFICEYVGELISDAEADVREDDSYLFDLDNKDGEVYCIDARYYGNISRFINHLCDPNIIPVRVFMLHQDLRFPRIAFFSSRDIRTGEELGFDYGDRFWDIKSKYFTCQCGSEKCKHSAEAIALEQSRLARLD
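Using a bead-based AlphaScreen, monomethylated H3K9 product from 2 h room-temperature reactions (G9a 20 nM, peptide 500 nM, SAM 20 uM) was detected with 0.5 ug/mL rabbit anti-H3K9me1 antibody.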
PI5P4K alpha inh – qHTS for Inhibitors of phosphatidylinositol 5-phosphate 4-kinase (PI5P4K) | Phosphatidylinositol 5-phosphate 4-kinase type-2 alpha (Homo sapiens), P48426 | PI5P4Kalpha enzyme, ADP-Glo luminescence, 60 min; stronger effect = lower value | max response, % | actives 1.2% (n = 330,000) | AID 652105, 2013; active = max response of -50% or lower; inconclusive = between -30% and -50%; inactive = -30% or higher; also: value at the top dose of about 77 µM; % is scaled to controls: 0 for no effect and ±100 for the full control effect
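ADP-Glo luminescence end-point after a 60 min room-temperature kinase reaction. PI5P4Kalpha and substrate in HEPES pH 7.4 buffer with EGTA, 0.1% CHAPS and 5% DMSO; ATP at 5 microM final.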
HP1b binding inh – HTS for Inhibitors of HP1-beta Chromodomain Interactions with Methylated Histone Tails; actives 0.56% (n = 390,000); Chromobox protein homolog 1 (Homo sapiens), P83916; AlphaScreen HP1-beta / biotin-H3K9me3 peptide binding; Potency, µM (doses to about 114 µM), for the others: at the highest dose activity change, negative = inhibition, hits mostly inhibitors; also: potency is read from the fitted curve at half-maximal effect; nearly all actives have a fitted effect of over 70% in size
Target sequence (P83916 whole entry, looked up): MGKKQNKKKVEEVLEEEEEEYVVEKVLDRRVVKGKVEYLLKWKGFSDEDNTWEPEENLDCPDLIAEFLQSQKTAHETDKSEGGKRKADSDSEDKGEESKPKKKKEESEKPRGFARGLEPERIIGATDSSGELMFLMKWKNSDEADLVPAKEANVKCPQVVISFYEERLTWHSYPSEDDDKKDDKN
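Compound inhibition of the preformed complex between 50 nM HP1-beta and 50 nM biotinylated H3K9me3 peptide was read by AlphaScreen. Buffer was PBS pH 7.4 with 0.01% Tween-20. Incubations ran 30 min at room temperature, with 10 ug/mL donor/acceptor beads.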
JMJD2A Tudor – qHTS Assay for Inhibitors of JMJD2A-Tudor Domain; actives 4.4% (n = 390,000); AlphaScreen JMJD2A-Tudor / H3K4me3 peptide binding; Lysine-specific demethylase 4A (Homo sapiens), O75164; AID 504339, 2011; Potency, µM (highest dose often 114 µM), inactives show top-dose activity change, negative = inhibition, hits mostly inhibitors; also: potency is read from the fitted curve at half-maximal effect; % is scaled to controls: 0 for no effect and ±100 for the full control effect; nearly all actives have a fitted effect of over 50% in size
An asterisk follows results filed as active; u = inconclusive; x = no result shown; [ ] = dose if it differs, or a comment. Shown are actives, neighbours in structure and some others; about 11% of the full set was active somewhere. Unless noted, calls follow the shape of the dose curve; as a rule, active = well fitted inhibition curve with a large enough effect; inconclusive = small, poorly fitted or top-dose-only effect; inactive = no such curve, though single readings can be large or run the other way.

SMILES | L3MBTL1 block | BAZ2B block | G9a inh | PI5P4K alpha inh | HP1b binding inh | JMJD2A Tudor
COc1ccc(C2N(c3ccc(Cl)cc3)N=C(C(C)=O)N(C)N2C(C)=O)cc1 (stereo not given) | x | u | 28µM* | -3 | -11% | u
CCOC(=O)c1c(/N=C/c2cc(C)ccc2O)sc2c1CCN(C)C2 | u | u | u | 1 | u | 45µM*
CCC(O)c1nc2ccccc2n1CCOc1cc(C)cc(C)c1 (stereo not given) | x | -5% | u | x | 15% | -31%
Cn1c(=O)cc(SCC(=O)N2CCN(c3ccccc3F)CC2)c2cc(Cl)ccc21 | x | -22% | -28%[59 µM] | x | 32% | -20%
COC(=O)c1cc(C(=O)OC)n(Cc2ccc(F)cc2)c1C | 14% | 2% | 17% | 4 | 27% | 8%
CCCCNC(=O)c1cccc(C(=O)NCCCC)c1 | -16% | 6% | -30%[12.7 µM] | x | 22% | -1%
O=C(CSc1ccccn1)Nc1ccc2c(c1)C(=O)c1ccccc1C2=O | -3% | 50µM* | u | -21 | -21% | 50µM*
Cn1c(=O)[nH]c2nnc(-c3ccc(Cl)c(Cl)c3)nc2c1=O | x | 89µM* | u | -11 | 3% | u
O=[N+]([O-])c1ccc2c(c1)-c1ccccc1C2O (stereo not given) | x | x | x | -69* | x | x
O=C(NCCc1ccccc1)c1ccc(-c2ccccc2Cl)o1 | 20% | -14% | 45µM* | 4 | 9% | 25%
COc1ccc(C(CCN2CCOCC2)c2c(OC)cc(OC)c3c(-c4ccccc4)cc(=O)oc23)cc1 (stereo not given) | -16% | x | u | 1 | -4% | u
CN(C)c1ccc(-n2cccc2)cc1 | u | 22µM* | 40µM* | 1 | 22µM* | 20µM*
CNC(=S)N1N=C(c2ccc(Br)cc2)CC1c1ccc(OC)cc1 (stereo not given) | -1% | -34% | 2.5µM* | 3 | u | 2.5µM*
CCCOc1ccc(CNCCCOCC)cc1OC | x | -36% | -31% | -6 | u | 0.79µM*
CC(=O)Nc1ccc(N2CCCCC2)c(C(=O)Nc2cccc(C)c2)c1 | 2% | u | -15% | x | 9% | -32%
Cc1ccc(C)c(NC(=O)N2CCc3cc(S(=O)(=O)N4CCC(C)CC4)ccc32)c1 | x | -2% | 1%[59 µM] | x | 22% | -11%
Cc1ccc(C)c(N2CCN(CCCc3ccccc3)CC2)c1 | -4% | -5% | -14% | 10 | 49% | -13%
CN(C)c1ccc(-c2n[nH]c(=S)n2-c2ccccc2)cc1 | -8% | -14% | 1.8µM* | -10 | -14% | 7.9µM*
CCN1C(=O)/C(=C2/C=CC=CN2C)SC1=S | x | u | u | -5 | u | -24%
CC/C(=N\Nc1ccc([N+](=O)[O-])cc1[N+](=O)[O-])c1ccc(O)cc1 | x | 11µM* | -35%[12.7 µM] | 4 | -9% | -30%
COC(=O)c1cc(Cc2ccc(N)c(C(=O)OC)c2)ccc1N | 4% | -1% | 2%[59 µM] | 2 | 35% | -18%
O=C(NC(=S)NNC(=O)c1ccccc1O)c1cccs1 | x | u | -16% | -3 | -27% | 45µM*
CCCCCn1c(N2CCN(c3cccc(Cl)c3)CC2)nc2c1c(=O)[nH]c(=O)n2C | -2% | -34% | -7% | 14 | -5% | u
CCOc1ccccc1O[C@@H](c1ccccc1)[C@@H]1CNCCO1 | x | x | -28%[12.7 µM] | x | x | x
